# In the library only some 9% were active in any assay of this set; here they are far more common.
# ALDH1A1 block = qHTS Assay for Inhibitors of Aldehyde Dehydrogenase 1 (ALDH1A1). Purified ALDH1A1, NADH fluorescence, propionaldehyde substrate. Potency, µM (doses to about 75.3 µM), hits mostly inhibitors. 7.3% of 220,000 active. AID 1030, 2008; active = well fitted inhibition curve with a large enough effect, not every such curve was filed as active; inconclusive = small, poorly fitted or top-dose-only effect, or another doubt; inactive = no such curve, though single readings can be large or run the other way
# HPGD block = qHTS Assay for Inhibitors of HPGD (15-Hydroxyprostaglandin Dehydrogenase) | Potency, µM, most hits filed as inhibitors | 4.3% of 150,000 active | 15-hydroxyprostaglandin dehydrogenase [NAD(+)] (Homo sapiens), P15428 | AID 894, 2007 | purified HPGD, NADH fluorescence kinetic, PGE2 substrate; active = well fitted inhibition curve with a large enough effect, not every such curve was filed as active; inconclusive = small, poorly fitted or top-dose-only effect, or another doubt; inactive = no such curve, though single readings can be large or run the other way
# Target sequence (P15428 whole entry, looked up): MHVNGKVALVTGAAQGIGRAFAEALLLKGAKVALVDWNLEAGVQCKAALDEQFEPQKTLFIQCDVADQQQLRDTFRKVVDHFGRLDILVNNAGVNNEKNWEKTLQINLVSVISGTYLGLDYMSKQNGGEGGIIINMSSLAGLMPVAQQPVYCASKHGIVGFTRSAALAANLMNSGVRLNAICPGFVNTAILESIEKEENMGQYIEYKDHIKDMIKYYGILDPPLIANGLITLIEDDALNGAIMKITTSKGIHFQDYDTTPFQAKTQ
#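 NADH formation kinetics: reaction with 30 uM PGE2 and 1 mM NAD+ (final), 20 nM enzyme, Tris-HCl pH 8 with Tween 20, after 15 min compound preincubation at room temperature. Fluorescence change, last versus first of five reads.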
# LMNA splice mod = qHTS Assay for Modulators of Lamin A Splicing; HeLa LMNA splicing GFP/RFP minigene ratio, 48 h; Potency, µM (highest dose often 46.1 µM), most hits filed as inhibitors; 0.01% of 200,000 active; active = well fitted inhibition curve with a large enough effect in the signal ratio, with a control signal flat, not every such curve was filed as active; inconclusive = small, poorly fitted or top-dose-only effect, or effect the other way, or a change in a side signal; the % refers to the signal ratio
#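 S3 HeLa stable clones carrying a lamin A-EGFP splicing minigene plus DsRed2 were seeded at 600 cells/well in Opti-MEM with 2% FBS, pin-dosed and incubated 48 h at 37°C. Acumen cytometry (488 nm) gave the GFP/RFP total-intensity ratio.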
# HTT ATP protect = qHTS Multiplex Assay to Identify Dual Action Probes in a Cell Model of Huntington: Cytoprotection (ATP). PC12 HTT-Q103 induced, cytoprotection, ATP luminescence, 40 h. Potency, µM (highest dose often 56.4 µM), actives largely listed as activators. 0.14% of 230,000 active. AID 1471, 2008; note: nearly all actives have a fitted effect of over 45% in size
#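 Quantitative HTS on tebufenozide-induced (100 nM) PC12 cells expressing HTTQ103 exon 1–GFP; compounds tested as a concentration series; survival measured via cellular ATP.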
# HttQ103 aggreg = qHTS Multiplex Assay to Identify Dual Action Probes in a Cell Model of Huntington: Aggregate Formation (GFP) | PC12 HttQ103-GFP aggregates, Acumen cytometry, 40 h | Potency, µM (series often up to 46.1 µM), actives largely listed as inhibitors | 1.1% of 220,000 active | AID 1688, 2009; note: nearly all actives have a fitted effect of over 60% in size
#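 Inducible Q103 Huntingtin exon 1–GFP PC12 line, 1500 cells/well in phenol red free DMEM with 5% equine and 5% calf serum. Tebufenozide 100 nM induced expression; compounds titrated; aggregates quantified by cytometry.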
# Luc counter = Counterscreen for Luciferase (Kinase-Glo TM) Inhibition; Luciferin 4-monooxygenase (Photuris pensylvanica), Q27757; Kinase-Glo luciferase, ATP luminescence, 8 min; Potency, µM (doses to about 38.3 µM), usual class: inhibitors; 0.28% of 200,000 active; note: nearly all actives have a fitted effect of over 60% in size
#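 Substrate mix (final 50 mM imidazole pH 7.2, 50 mM KCl, 7 mM MgCl2, 10 uM ATP, 0.01% Tween 20, 0.05% BSA) plus pin-tool compound, then Kinase-Glo detection mix; 8 min ambient, luminescence read.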
# Hits are given with their value; . = inactive; ? = inconclusive; / = no result shown; [ ] = another dose, or the depositor's remark. Unless noted, calls come from the whole dose curve; as a rule, active = well fitted curve in the direction sought with a large enough effect; inconclusive = small, poorly fitted or top-dose-only effect, or another doubt; inactive = no such curve, though single readings can be large; an effect the other way counts as inactive or inconclusive.
SMILES,ALDH1A1 block,HPGD block,LMNA splice mod,HTT ATP protect,HttQ103 aggreg,Luc counter
O=C(NC1(C(F)(F)F)NC(=O)N(Cc2ccco2)C1=O)c1cccnc1 (configuration not stated),.,.,.,.[10 µM],.,.
COC(=O)c1sccc1NC(=O)CSc1ccccc1NC(=O)CNC(C)C,3.55µM,/,.,.,.,.
Cc1ccc(-c2cc(-c3n[nH]c(=S)n3C)c3ccccc3n2)cc1,?,/,/,/,.,.
COc1ccc(/C=N/NC(=O)COc2ccc3ccccc3c2)c(C(=O)O)c1OC,.,.,.,.[10 µM],.,.
O=C(Nc1ccc2c(c1)CCC2)c1cccs1,.,/,?,.[10 µM],.[9.22 µM],.
CCOC(=O)C(=O)/C(C#N)=C/Nc1ccc(F)cc1,28µM,.,.,.,.,.
COc1ccc(-n2sc3c(c2=S)-c2cc(OC)ccc2NC3(C)C)cc1,32µM,.,?,.[10 µM],?,.
Cc1nc2ccc(NC(=S)NCc3ccccc3)cc2nc1C,.,/,/,.[10 µM],.,.
CCOC(=O)c1nnn(-c2nonc2N)c1CN(C)C1CCCCC1,2µM,.,.,.,.,.
CCCCCOC(=O)C(C)c1c(C)[nH]c(=S)[nH]c1=O (configuration not stated),.,.,.,.,.,.
CC1=NNC(=O)/C1=C\c1cn(-c2ccccc2)nc1-c1cccs1,?,15.8µM,?,.[10 µM],?,.
Cc1ccc(NC(=O)c2ccccc2OCC(=O)Nc2cccc(Cl)c2C)nc1,.,/,?,.,.,.
Cc1cc2nc(CCN3CCOCC3)n(S(=O)(=O)c3ccc(C(C)(C)C)cc3)c2cc1C,.,.,.,.[10 µM],.,.
COc1ccc(O)c(-c2[nH]ncc2C(=O)c2ccccc2)c1,7.94µM,.,.,.[0.074 µM],?,.
O=[N+]([O-])/C(C(Cl)=C(Cl)Cl)=C(\Nc1ccc(F)cc1)n1cncn1,12.6µM,28.2µM,?,.,.,.
CCNC(=O)C/C(C)=N/NC(=O)C12CC3CC(CC(C3)C1)C2,4µM,.,.,.,.,.
CN1CCN(C(=O)c2ccc(N3CCCC3=O)cc2)CC1,.,13µM,.,.,.,.
CN1CCN(C(=O)c2ccc(C(F)(F)F)cc2)CC1,.,/,.,.,.,.
O=C(O)c1ccc(-c2nc(-c3ccc(Cl)c(Cl)c3)cs2)cc1,.,/,/,.,.,.
Cc1ccccc1NC(=O)COc1ccc(Br)cc1CNCCCO,?,/,/,.,.,.
COc1ccc(C(=O)/C=C2\NCC3c4ccccc4CCN3C2=O)cc1 (configuration not stated),7.9µM,28µM,.,.,.,.
Cc1cccc(NC(=O)c2sc3nc4c(c(-c5cccs5)c3c2N)CN(C)CC4)c1,14.1µM,.,.,.,.[9.22 µM],.
Cc1nnc2n(Cc3ccccc3)c(=O)c3c4c(sc3n12)COC(C)(C)C4,13µM,16µM,.,.,.[9.22 µM],.
COc1ccccc1CNC(=O)CCS(=O)(=O)c1cccc2nonc12,18µM,.,.,.,.[9.22 µM],.
COc1cc2c(cc1NC(=O)c1ccc(C(C)(C)C)cc1)CCCC2,?,?,?,.,?,.
SMILES,ALDH1A1 block,HPGD block,LMNA splice mod,HTT ATP protect,HttQ103 aggreg,Luc counter
CN(C)S(=O)(=O)c1ccc(/C(O)=C2/C(=O)C(=O)N(CCN3CCCCC3)C2c2cccnc2)cc1 (configuration not stated),22µM,.,/,/,/,.
CCNC(=O)c1c(N)sc2c1CCCCC2,28µM,28µM,.,.,.,.
Cc1sc2nc(C(C)Sc3n[nH]c(N)n3)[nH]c(=O)c2c1C (configuration not stated),?,/,.,.,.,.
CCn1nnnc1SCC(=O)Nc1nnc(C(C)C)s1,?,.,.,.,.,.
CCCCNC(=S)NCCN1CCCCC1,?,.,.,.[1.9 µM],.,.
CC(=O)NC(c1cccs1)c1cc([N+](=O)[O-])c2cccnc2c1O (configuration not stated),.,.,?,.[10 µM],3.2µM,.
COc1ccc(C(=O)OCC(=O)NC2CC2)cc1[N+](=O)[O-],?,.,?,.[10 µM],.,.
c1ccc(-n2nnnc2SCc2ccccn2)cc1,?,.,.,.,.,.
O=C(Nc1ccc(OC(=O)c2ccco2)cc1)c1ccco1,.,.,.,.[10 µM],.,13µM
O=C(NC(NC(=S)Nc1ccccc1C(=O)O)C(Cl)(Cl)Cl)c1ccco1 (configuration not stated),?,?,.,.[10 µM],.,.
Cc1noc(C)c1-c1ccc2ncnc(N3CCN(C)CC3)c2c1,?,/,7.1µM,.,/,/
CCN1CCC(=NNC(=O)CC23CC4CC(CC(C4)C2)C3)CC1,1.8µM,.,.,.,.,.
CCOC(=O)CSCC(=O)Nc1cc(C)ccc1C,?,.,.,.,.,.
Cc1cc(NC(=S)Nc2ccc(C)c(Cl)c2)n[nH]1,1.4µM,/,/,.,.[9.22 µM],.
Cc1ccc(S(=O)(=O)NNC(=S)Nc2ccccc2)cc1,7.51µM,11.2µM,.,.,.,.
Cn1cccc1Cc1nnc(SCC(=O)NC2CCCCC2)n1-c1ccc(F)cc1,20µM,.,.,.,.,.
O=C(NCC(=O)N(Cc1ccc(F)cc1)C(C(=O)NC1CCCC1)c1ccco1)c1ccco1 (configuration not stated),.,.,?,.,.,.
Brc1ccccc1-c1nnc2sc(Cc3ccccc3)nn12,.,16µM,.,.[10 µM],?,.
Cc1cc(NC(=O)c2ccccc2)sc1C,.,.,.,.,.,11µM
CC(C)C(=O)N1CCC2(CC1)Oc1ccc(Cl)cc1C(=O)C21CC(c2ccc(Cl)cc2)=NO1 (configuration not stated),/,/,/,.[10 µM],.[9.22 µM],/
Cc1occc1C(=O)N1CCN(S(C)(=O)=O)CC1,20µM,.,.,.[0.074 µM],.,.
C#CCNc1cc(-c2ccccc2)nc2ncnn12,.,/,/,.[10 µM],.[9.22 µM],.
Cn1c(=O)[nH]c(=O)c2c1nc(N1CCCCCC1)n2CCCSc1nnnn1-c1ccccc1,2.5µM,.,.,.[10 µM],.,.
COc1ccc(NC(=S)N(Cc2ccc(N(C)C)cc2)Cc2ccco2)cc1,11.2µM,.,?,.[10 µM],.,.
Cc1ccc2cc(C(c3nnnn3CC3CCCO3)N3CCc4ccccc4C3)c(=O)[nH]c2c1 (configuration not stated),18µM,?,.,.[10 µM],.,.
Cc1cc(C)n2c(SC/C(O)=C(\C#N)c3nc4ccccc4[nH]3)nnc2n1,18µM,?,.,.,.,.
